From the supplement of paper PMC6555819

Legend:
Assay in all cases: PBM binding z-score (relative to random genomic background probes); higher = stronger binding; sequences stand for … in GC…GCGATTGACAGCGTAGAATGAAGG
[1] = test system: PPARg:RXRa DBDmut IVT, anti-RXR (DBD mutation: RXRa K156A/R161A, NR concentration 270 nM, RXRa partner concentration 90 nM)
Procedure, shortened: (§1)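 For binding z-scores, the reference was random background probes on custom Agilent 4×180K protein-binding microarrays. These arrays were incubated 1 h with ligand-free nuclear receptor dimers in PBS pH 7.4, 2% milk, 0.02% Triton X-100, 1 mM DTT, 0.2 mg/mL BSA and 0.4 mg/ml salmon testes DNA. Fluorescence was scanned after antibody detection of each partner (one per run) and regression-normalized.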

[2] = test system: PPARg:RXRa IVT, anti-PPARg (NR concentration 270 nM, RXRa partner concentration 90 nM)
Procedure, shortened: as §1

[3] = test system: PPARg DBDmut:RXRa IVT, anti-PPARg (DBD mutation: PPARg1 K132A/R137A, NR concentration 270 nM, RXRa partner concentration 90 nM)
Procedure, shortened: as §1

[4] = test system: PPARg DBDmut IVT, anti-PPARg (DBD mutation: PPARg1 K132A/R137A, NR concentration 270 nM)
Procedure, shortened: as §1

[5] = test system: PPARg homodimer (NR concentration 180 nM)
Procedure, shortened: as §1

[6] = test system: PXR:RXRa (NR concentration 270 nM, RXRa partner concentration 90 nM)
Procedure, shortened: as §1

[7] = test system: PXR homodimer (NR concentration 270 nM)
Procedure, shortened: as §1

[8] = test system: RARa:RXR (NR concentration 270 nM, RXRa partner concentration 90 nM)
Procedure, shortened: as §1

[9] = test system: RARa homodimer (NR concentration 270 nM)
Procedure, shortened: as §1

[10] = test system: RARb:RXRa (NR concentration 270 nM, RXRa partner concentration 90 nM)
Procedure, shortened: as §1

Row | Sequence | PBM binding z-score [1] | PBM binding z-score [2] | PBM binding z-score [3] | PBM binding z-score [4] | PBM binding z-score [5] | PBM binding z-score [6] | PBM binding z-score [7] | PBM binding z-score [8] | PBM binding z-score [9] | PBM binding z-score [10]
1 | TCTGCTAGGTCAACGATGGTCATCTAATCTGCTA | 4.28 | 4.02 | 0.183 | 0.11 | 0.637 | 2.1 | -0.415 | 2.56 | -0.306 | 4.09
2 | AGAACGAGGGCACGCTGAGTTGATTGCAGAGTAG | 4.08 | 3.53 | 0.256 | 0.126 | 0.222 | 1.56 | -0.0942 | 0.717 | -0.751 | 2.36
3 | TAACCTAGGTCATGGGCCAGTATACCACGCGAAC | 4.06 | 5.09 | 1.44 | 0.97 | 2.68 | 2.19 | 0.195 | 3.44 | 1.11 | 4.08
4 | TCATATAGGTACAAGGTGAAAGTCGGTGTGGTAA | 3.23 | 2.75 | 0.878 | 0.815 | 1.21 | 0.845 | 0.358 | 1.25 | 1.19 | 1.12
5 | ACTTACGGGTCAGCGAGGTTATAGCACGCGTATA | 1.92 | 3.48 | 0.822 | 0.254 | 1.62 | 4.18 | 1.12 | 4.25 | 0.477 | 4.09
6 | CCGAATGGGGCATAAGGTTACCATAAGCCAGCCC | 0.417 | 1.24 | -1.29 | -1.15 | 0.844 | 0.477 | -0.466 | 1.55 | -0.315 | 1.79
7 | CCTACTGGGCCAAAAAGGTCACTGATGCCGATAA | 3.78 | 4.39 | -0.138 | -0.0876 | 3.8 | 4.22 | 1.16 | 4.59 | 1.29 | 4.15
8 | CTACCAAGGTGAACAAGGTCGTTGACTACTATTC | 2.76 | 2.84 | 0.603 | 0.324 | 0.75 | 2.98 | 2.72 | 2.61 | 0.269 | 2.29
9 | CCTCGGAAGACAACAGGAGGTCAGAGCTGCCAGA | -0.389 | -0.416 | -0.399 | -1.87 | 1.38 | 1.62 | 0.458 | 2.01 | 0.559 | 1.81
10 | CCTACTGGGCCACGAAAGGACATTGATTCAGTGA | 4.98 | 5.21 | 0.3 | -0.299 | 0.467 | -0.024 | -0.134 | 0.342 | 0.45 | 1.11
11 | GATACAGGGTCCAGGCCAGAGTACGCGTATTGAT | -0.66 | -0.0913 | -0.12 | -0.0353 | 0.34 | -0.441 | -0.03 | -0.412 | -0.345 | 0.355
12 | CTCGAAAGGTAGTGCTCAGGTGAGTATACCAAAC | -0.0569 | -0.0512 | -0.21 | -0.517 | -0.0331 | -0.295 | -0.0771 | 0.238 | 0.44 | -0.123
13 | CATACTAGGTCAAGAGGTCAAAGTCCGCTTCCCG | 7.37 | 7.69 | 4.46 | 2.98 | 5.59 | 6.4 | 2.53 | 7.53 | 3.07 | 5.67
14 | GCTGCTAGCTCAGGTTGGTCAGCTAACGGGTACG | -0.142 | -0.678 | -1.21 | -1.62 | -1.31 | -0.81 | -0.881 | -0.76 | -2.27 | -0.463
15 | ACTTACGGGTCGACGAGGTTATAGCACGCGTATA | 0.585 | 1.14 | 0.084 | 0.394 | 0.944 | 2.68 | 0.798 | 2.75 | -0.198 | 1.82
16 | CTCGAAACGTCGGTTGAGGTGAGTATACGGATAA | -0.197 | -0.061 | 0.192 | 0.207 | 0.264 | 0.0163 | -0.284 | 0.752 | -0.037 | 0.205
17 | TCTGCTAGGTCAACGATGGTCAGATAATCTGCTA | 4.35 | 4.34 | -0.0109 | 0.256 | 1.82 | 2.15 | -0.779 | 2.44 | -0.13 | 4.26
18 | GCTATTAGTTGAACGGGCAACCGAATGATTCTCG | 0.443 | -0.481 | -1.02 | -0.0789 | -0.518 | -0.435 | -0.664 | -0.533 | -0.461 | 0.14
19 | GCAACGAGGGCATTCGAGTTGATAGCATGGCGAT | 1.69 | 1.13 | -0.431 | -0.39 | -0.299 | 3.66 | 1.02 | 0.56 | -0.554 | 1.69
20 | TCATATAGGTAAAGGTGAAAGACGAACGATATGA | 3.92 | 4.19 | 2 | 1.64 | 1.19 | 0.767 | -0.0893 | 1.22 | 0.159 | 1.85
21 | TAGCCTAGGTCAGATCGGGCCAGTATTCGCTATA | 0.568 | 1.66 | -0.683 | -1.02 | 0.109 | 1.28 | -0.946 | 0.894 | -0.762 | 3.14
22 | CTCGAAAGGTCGGTTGAGGTGAGTCTACGGATAA | 0.22 | 0.948 | -0.0486 | -0.386 | 1.13 | 3.39 | -0.0836 | 2.2 | -0.523 | 2.97
23 | TCGAGTAGGTTACCAATGCGGCATTCAGCTTTCT | 3.59 | 2.67 | -0.407 | -1.16 | -0.385 | -0.209 | -1.01 | -0.26 | -0.774 | 0.646
